Measured values taken from PubChem BioAssay (NCI).
This is part of a sample that, as a whole, favours compounds with a hit. Of some 83,000 tested, about 20% had one in any assay.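 48-hour exposure, single concentration, 96-well plates; percent growth endpoint where 0 means no net growth. Active: below 10.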 Activity calls are given as the source filed them.

How the values were obtained:
Assay in all cases: NCI-60 one-dose screen, 48 h (100 = growth as untreated, 0 = no growth, -100 = all killed)
Conditions in all cases: 10 µM unless noted
NCI-H23 lung = test system: NCI-H23 lung
NCI-H226 lung = test system: NCI-H226 lung
NCI-H322M lung = test system: NCI-H322M lung
HOP-62 NSCLC = test system: HOP-62 NSCLC
NCI-H460 lung = test system: NCI-H460 lung
HOP-92 NSCLC = test system: HOP-92 NSCLC
NCI-H522 lung = test system: NCI-H522 lung
A549/ATCC NSCLC = test system: A549/ATCC NSCLC
786-0 renal = test system: 786-0 renal
COLO 205 colon = test system: COLO 205 colon

Measured: growth

COc1ccc2[nH]c(=O)c3c4ccccc4cn3c2c1
inactive: NCI-H23 lung 39.4% | NCI-H226 lung 37% | NCI-H322M lung 11.6% | HOP-62 NSCLC 39.3% | HOP-92 NSCLC 33.7% | A549/ATCC NSCLC 40.1% | 786-0 renal 17.7%
active: NCI-H460 lung 2.51% | NCI-H522 lung 3.62% | COLO 205 colon 0.252%

OC(c1cc2cc(Br)ccc2c2cc(Br)ccc12)C1CCCCN1 (stereo not given)
active: NCI-H23 lung -75.4% | NCI-H226 lung -70.1% | NCI-H322M lung -84.9% | HOP-62 NSCLC -84.1% | NCI-H460 lung -71.7% | HOP-92 NSCLC -88.9% | NCI-H522 lung -86.1% | A549/ATCC NSCLC -81.3% | 786-0 renal -41.6% | COLO 205 colon -89.9%

CC(=O)OC[C@]12CC[C@H]3[C@@H](C[C@H]4O[C@]45CC=CC(=O)[C@]35C)[C@]1(O)CC[C@@]2(O)[C@@](C)(O)C1CC(C)=C(C)C(=O)O1 (stereo not given in full)
active: NCI-H23 lung -32.9% | NCI-H226 lung -28.5% | NCI-H322M lung -54.2% | HOP-62 NSCLC -34% | NCI-H460 lung -51.3% | HOP-92 NSCLC -34.6% | NCI-H522 lung -54.1% | A549/ATCC NSCLC 6.23% | 786-0 renal -19.6% | COLO 205 colon -35.7%

CCCCCCCCC(C)OC(=O)c1nn(C(C)=O)c2ccccc12 (stereo not given)
inactive: NCI-H23 lung 89.3% | NCI-H226 lung 105% | NCI-H322M lung 102% | HOP-62 NSCLC 97.7% | NCI-H460 lung 110% | HOP-92 NSCLC 98.7% | NCI-H522 lung 90.1% | A549/ATCC NSCLC 94.1% | 786-0 renal 97.3% | COLO 205 colon 111%

O=C(/C=C/c1c[nH]c2ccccc12)c1ccc(O)c(CN2CCN(c3ccc(F)cc3)CC2)c1
inactive: NCI-H23 lung 99.8% | NCI-H226 lung 100% | NCI-H322M lung 103% | HOP-62 NSCLC 95.9% | NCI-H460 lung 106% | HOP-92 NSCLC 95.5% | NCI-H522 lung 102% | A549/ATCC NSCLC 99.5% | 786-0 renal 103% | COLO 205 colon 109%

Cc1ccc(S(=O)(=O)c2nc(-c3ccccc3)oc2S(C)(=O)=O)cc1
active: HOP-92 NSCLC -27.4% | NCI-H522 lung -84.4% | 786-0 renal -16.5% | COLO 205 colon -76.6%
inactive: NCI-H23 lung 76.3% | NCI-H226 lung 90.5% | NCI-H322M lung 106% | HOP-62 NSCLC 80.7% | NCI-H460 lung 80% | A549/ATCC NSCLC 85.6%

COc1cccc(/C=C/C(=O)Nc2cc(OC)c3c(c2)OCO3)c1
inactive: NCI-H23 lung 97.1% | NCI-H226 lung 99.2% | NCI-H322M lung 102% | HOP-62 NSCLC 99.7% | NCI-H460 lung 100% | HOP-92 NSCLC 86.5% | NCI-H522 lung 87.4% | A549/ATCC NSCLC 98.3% | 786-0 renal 91.3% | COLO 205 colon 109%

O=C(Nc1ccc2c(c1)OCCO2)C(=O)c1c[nH]c2ccccc12
inactive: NCI-H23 lung 24.5% | NCI-H226 lung 82.7% | NCI-H322M lung 54.3% | HOP-62 NSCLC 42.9% | A549/ATCC NSCLC 47.7% | 786-0 renal 59.7% | COLO 205 colon 10.2%
active: NCI-H460 lung 8.62% | HOP-92 NSCLC 1.01% | NCI-H522 lung -40.4%

CN(C)CCN1C(=O)c2ccc3c4c(ccc(c24)C1=O)C(=O)N(CCN=C=S)C3=O
active: NCI-H23 lung -61.7% | NCI-H226 lung -94.7% | NCI-H322M lung -94.1% | HOP-62 NSCLC -96.3% | NCI-H460 lung -43.5% | HOP-92 NSCLC -79.5% | NCI-H522 lung -93.8% | A549/ATCC NSCLC -52.8% | 786-0 renal -81.3% | COLO 205 colon -87.9%

COc1ccc(C2C=C(c3ccc(OC)c(OC)c3)N=C3SC=C(C)N32)c(Br)c1 (stereo not given)
inactive: NCI-H23 lung 99.2% | NCI-H226 lung 99.2% | NCI-H322M lung 95.8% | HOP-62 NSCLC 108% | NCI-H460 lung 105% | HOP-92 NSCLC 156% | NCI-H522 lung 96.7% | A549/ATCC NSCLC 103% | 786-0 renal 111% | COLO 205 colon 108%

C=C1CCC2C(C)(CO)C(O)CCC2(C)C1C/C=C1/C(=O)OCC1O/C=C/c1ccccc1 (stereo not given)
inactive: NCI-H23 lung 87.7% | NCI-H226 lung 83.7% | NCI-H322M lung 94.7% | HOP-62 NSCLC 104% | NCI-H460 lung 75.2% | HOP-92 NSCLC 76.1% | NCI-H522 lung 60.3% | A549/ATCC NSCLC 71.8% | 786-0 renal 93.1% | COLO 205 colon 101%

O=S1(=O)CCC(N(/N=C/c2ccco2)c2ccccc2)C1 (stereo not given)
inactive: NCI-H23 lung 102% | NCI-H226 lung 104% | NCI-H322M lung 102% | HOP-62 NSCLC 104% | NCI-H460 lung 107% | HOP-92 NSCLC 96.5% | NCI-H522 lung 95.5% | A549/ATCC NSCLC 97.9% | 786-0 renal 103% | COLO 205 colon 117%

CC(=O)Nc1ccc(S(=O)(=O)n2ccc(-c3ccc4c(c3)CCC(C)(C)O4)n2)cc1
inactive: NCI-H23 lung 56.6% | NCI-H226 lung 52.4% | NCI-H322M lung 89% | HOP-62 NSCLC 94.4% | NCI-H460 lung 41.4% | HOP-92 NSCLC 69.8% | NCI-H522 lung 54% | A549/ATCC NSCLC 57.8% | 786-0 renal 79.8% | COLO 205 colon 88.8%

C=C1CC2(OC1=O)C(=O)N(CCCN1C(=O)C3(CC(=C)C(=O)O3)c3ccccc31)c1ccccc12 (stereo not given)
active: HOP-92 NSCLC -27% | NCI-H522 lung -78% | COLO 205 colon -58.8%
inactive: NCI-H23 lung 57.6% | NCI-H226 lung 78.7% | NCI-H322M lung 86.1% | HOP-62 NSCLC 98.2% | NCI-H460 lung 44.3% | A549/ATCC NSCLC 83.1% | 786-0 renal 20.1%
